A selection: hits, their analogues and other compounds. The true share with any hit is near 32%.
PostGolgi ctrl – growth of the yeast control strain, post-Golgi counter-screen; hit rate 5% among 98,000; inhibition, % at 10 µM; efflux-deficient yeast background strain, growth absorbance A615, 16 h; AID 738
CYP2C19 activ – cytochrome P450 2C19 (human) activation. recombinant CYP2C19, luciferin-H EGE luminescence; stronger effect = higher value; 0 = fully inhibited enzyme, 1 = untreated enzyme. activation factor at 5 µM. 96,000 tested, under 10 active. P33261;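 active = activation factor of at least 2 at 5 µM in the primary screen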;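 also: 0 = wells with 2.5 mM tranylcypromine and 1 = vehicle-only wells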
Target sequence (P33261 whole entry, looked up): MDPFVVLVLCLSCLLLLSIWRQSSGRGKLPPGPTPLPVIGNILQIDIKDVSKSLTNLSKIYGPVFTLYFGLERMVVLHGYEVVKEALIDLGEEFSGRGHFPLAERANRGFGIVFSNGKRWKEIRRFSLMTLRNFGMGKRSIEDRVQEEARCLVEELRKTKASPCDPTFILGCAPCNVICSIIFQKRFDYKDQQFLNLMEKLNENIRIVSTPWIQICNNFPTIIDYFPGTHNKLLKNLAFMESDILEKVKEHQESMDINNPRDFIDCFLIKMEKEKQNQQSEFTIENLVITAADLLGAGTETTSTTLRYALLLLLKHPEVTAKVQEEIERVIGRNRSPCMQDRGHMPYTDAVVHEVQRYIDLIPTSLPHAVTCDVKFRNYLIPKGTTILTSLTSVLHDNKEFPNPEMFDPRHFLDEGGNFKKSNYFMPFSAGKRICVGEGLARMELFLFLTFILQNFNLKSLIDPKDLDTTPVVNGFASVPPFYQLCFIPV
PostGolgi yeast – growth inhibition of a yeast mutant, post-Golgi transport screen | post-Golgi transport phenotypic cell assay | inhibition, % at 10 µM | hit rate 0.9% among 98,000 | AID 739;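 also: yeast cells grown in 1536-well plates; yeast grown about 18 h at 30C before absorbance read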
CYP2C19 inh – human CYP2C19 inhibition. P33261. CYP2C19 Supersomes, luciferin-H EGE luminescence, 30 min. inhibition, % at 5 µM. hit rate 21% among 96,000. AID 778;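 active = CYP2C19 inhibition above a set limit at 5 µM in the primary screen, cut at about 50% in these data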;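 also: plate controls were negative control wells for no effect and 2.5 mM tranylcypromine positive control for full effect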
CYP2C9 act – CYP2C9 (human) activation; AID 1024; recombinant CYP2C9, luciferin-H conversion, luminescence; stronger effect = higher value; factor 1 = untreated enzyme, 0 = blocked; activation factor at 5 µM; hit rate 1.4% among 96,000;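 active = activation factor of 2 or more for CYP2C9 at a 5 µM dose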;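 also: 0 = sulfaphenazole-blocked wells and 1 = vehicle-only wells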
CYP2C9 inhib – human CYP2C9 inhibition; P11712; CYP2C9 Supersomes, luciferin-H conversion, luminescence; inhibition, % at 5 µM; hit rate 20% among 96,000; AID 777;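 active = blocking of liver enzyme CYP2C9 beyond about 50% at 5 µM, limit read from the data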
* hit, by the source's call; x = no result given. Rule as the data show it, unless noted: active = inhibition above about 30%; inactive = the rest.

SMILES	PostGolgi ctrl	CYP2C19 activ	PostGolgi yeast	CYP2C19 inh	CYP2C9 act	CYP2C9 inhib
CCc1ccc(C2CC(c3ccco3)=NN2S(C)(=O)=O)cc1 (stereo not drawn)	11	0.4	-8	62*	0.6	40
COc1cc(/C=N/N=C(/N)c2nonc2N)cc(Br)c1OCc1cccc(C)c1	33*	1	-9	-3	0.9	10
Cc1cccc(N2CCN(C(c3cccs3)c3nnnn3C(C)(C)C)CC2)c1C (stereo not drawn)	40*	0.6	12	45	0.5	54*
O=C(COC(=O)C1(c2ccccc2F)CCCC1)NC1CCS(=O)(=O)C1 (stereo not drawn)	-1	0.9	0	12	1	5
CCOc1ccc(C(=O)Nc2c3c(nn2C(C)(C)C)CSC3)cc1OCC	9	0.9	1	12	0.8	18
COc1ccc(-c2noc(CCC(=O)N3CCN(c4cccc(C(F)(F)F)c4)CC3)n2)cc1	6	0.3	0	70*	0.2	83*
COc1ccc(-c2nnc3ccc(SCC(=O)N4CCCCCC4)nn23)cc1OC	x	1	x	4	0.7	27
CCOC(=O)CSc1nc2cc(OCC)ccc2cc1C#N	10	0.8	14	15	0.5	49
CC(=O)Nc1cccc(-c2nnc(-c3ccccc3)o2)c1	-5	0.7	2	34	1.7	-70
Nc1[nH]ncc1C(=O)Nc1cccc(C(F)(F)F)c1	12	0.8	-14	19	0.9	10
N#Cc1c(-c2cccs2)cc(C2CC2)nc1SCC(N)=O	4	0.4	-1	59*	0.9	13
O=C(Nc1ccc2c(c1)OCO2)C1CCN(S(=O)(=O)c2cccs2)CC1	6	0.7	8	29	0.6	36
CC(C)Cn1cc(C(=O)NCc2cccs2)c2c3ccccc3n(C)c2c1=O	5	1.1	-6	-8	0.8	17
c1cnc(SCCOc2ccc3c(c2)CCC3)nc1	9	0.9	-8	14	0.8	23
Brc1ccc(Oc2ncc(CN3CCOCC3)s2)cc1	7	0.2	28	80*	0.8	20
Cc1ccccc1OC(C)C(=O)NC1CCCC1 (stereo not drawn)	0	0.3	-3	74*	0.6	42
CCCCNC(=O)c1ccc2c(c1)N(CC)C(=O)c1ccccc1S2(=O)=O	5	0.5	9	46	0.1	90*
O=C(CSc1ncnc2c1cnn2Cc1ccccc1)Nc1ccc2c(c1)OCCO2	8	0.4	3	58*	0.5	55*
Cn1cc(C(=O)NC2CCCCCCC2)c(=O)c2cc(S(=O)(=O)N3CCCC3)ccc21	17	0.9	-6	6	0.2	84*
Nc1ccc(Oc2ccc([N+](=O)[O-])cc2[N+](=O)[O-])cc1	3	0.7	-3	26	1	1
NC(=O)c1ccccc1NC(=O)CS(=O)(=O)Cc1ccccc1	7	0.8	0	23	0.9	14
Cc1nc2ccccn2c1/C(O)=C1\C(=O)C(=O)N(CCN2CCOCC2)C1c1cccs1 (stereo not drawn)	5	1	-6	1	0.9	11
O=S(=O)(c1cccs1)N1CCN(C/C=C/c2ccccc2)CC1	13	0.1	1	86*	0.3	74*
CC(C)(C)c1ccc(-c2n[nH]c(=S)n2C2CCCC2)cc1	59*	0.7	-6	26	0.9	11
Cc1cc(SCC(=O)c2ccccc2)nc(C)n1	4	0.3	-2	67*	0.8	22
SMILES	PostGolgi ctrl	CYP2C19 activ	PostGolgi yeast	CYP2C19 inh	CYP2C9 act	CYP2C9 inhib
O=C(Cc1cccs1)N(c1ccccc1)C1C=CS(=O)(=O)C1 (stereo not drawn)	-3	0.7	8	31	1	1
Cc1ccc(S(=O)(=O)N(CC(=O)N2CCOCC2)CC(=O)N2CCOCC2)cc1	4	x	2	x	x	x
O=C(Nn1cnnc1)C(c1ccccc1)c1ccccc1	13	0.9	1	5	0.9	7
O=C(Nc1nc2ccc(S(=O)(=O)N3CCCC3)cc2s1)C1CCCCC1	4	1	-1	4	0.4	64*
Cc1cccc(N2CCN(C(=O)CCCn3c(=S)[nH]c4cc5c(cc4c3=O)OCO5)CC2)c1C	5	0.7	-8	32	0.4	59*
CCOc1cccc(C2C(C#N)=C(N)Oc3cc(C)n(Cc4ccccn4)c(=O)c32)c1OCC (stereo not drawn)	2	1.1	-4	-8	0.9	13
COc1ccc2[nH]c(=O)c(CN(CCO)C(=O)c3ccccc3F)cc2c1	0	1	-14	-2	0.9	6
Cc1c(NC(=O)C(Sc2ccccc2)c2ccccc2)cccc1[N+](=O)[O-] (stereo not drawn)	13	1	-2	-1	0.8	23
COc1ccc2c(c1)c(=O)oc1cc(OCC(=O)N3CCc4ccccc4C3)ccc12	-2	0.6	-1	40	0.4	61*
CC1(CC(=O)N/N=C/c2ccc(OCc3ccc(Cl)cc3Cl)cc2)OCCCO1	42*	0.9	1	9	0.8	17
Cc1ccc(S(=O)(=O)N=S(CC2CC2(Cl)Cl)CC2CC2(Cl)Cl)cc1 (stereo not drawn)	0	0.4	15	62*	0.6	44
CCOC(=O)c1ccc(N2C(=O)CC(Nc3ccc(CCO)cc3)C2=O)cc1 (stereo not drawn)	1	0.8	-2	18	0.6	40
Cc1ccc(Nc2nc(CSc3nnnn3-c3ccccc3)cs2)cc1	34*	0.6	14	35	1.7	-68
Oc1cccc(-c2nc3c4c(ncn3n2)-c2ccccc2CC42CCCC2)c1	22	1	3	-2	0.8	23
COc1ccc(Oc2ncc(CN3CCN(c4ccccc4)CC3)s2)cc1	1	0.2	9	82*	0.1	93*
CCOC(=O)Cn1nc(C)n(-c2ccc(C(C)C)cc2)c1=O	-5	0.9	1	11	0.8	19
